Results on five compounds are retold here after PubChem BioAssay AID1845227 (National Center for Advancing Translational Sciences (NCATS), 2023).

Inconclusive results are not listed. A call without a number means that no potency is given here. Active and inactive are the calls of the source. Calls follow the shape of the dose curve; as a rule, active = well fitted inhibition curve with a large enough effect; inconclusive = small, poorly fitted or top-dose-only effect; inactive = no such curve, though single readings can be large or run the other way.
Potency is read from the fitted curve at half-maximal effect.

The target in the assay is Luciferin 4-monooxygenase (Photinus pyralis) (UniProt P08659). The assay can be described thus: Confirmatory firefly luciferase (FLuc) qHTS assay for identification of artifact compounds. To be noted: purified FLuc enzyme, luminescence, 5 min; series mostly up to 38.9 µM. From the text: PI: Alexander Tropsha Ph.D. UNC Eshelman School of Pharmacy University of North Carolina, Chapel Hill, North Carolina Hits from high-throughput screening (HTS) of chemical libraries are often false positives due to their interference with the assay detection technology. In response to this problem, we generated the largest publicly available library of chemical liabilities and developed a free webtool to predict HTS artifacts, both of which are described herein. More specifically, we generated, curated, and integrated HTS datasets for thiol reactivity, redox activity, and luciferase (firefly and nano) activity. Using these curated datasets, we developed and validated several Quantitative Structure-Interference Relationship (QSIR) models to predict nuisance behavior. […] These models were employed for virtual profiling of the National Center for Advancing Translational Science's (NCATS) in-house library, and 256 compounds for each assay were selected for the experimental validation of nuisance behavior. The BA for these external predictions ranged from 58 to 78% for compounds within the applicability domains of the models. […] The models developed in this study, along with aggregation models previously developed by our group (SCAM Detective) were implemented in "Liability Predictor," an online tool which may be used as part of chemical library design or for triaging HTS hits. Both the models and the curated datasets are publicly available at https://liability.mml.unc.edu/.
PROTOCOL TABLE SEQUENCE No. (e.g., 1, 2, 3, etc.); […] (e.g., Cells, Incubation, Reagent, etc.); VALUE; DESCRIPTION. 1; Reagent; 3 uL; Luciferase substrate mixture. 2; Compounds and control; 16 nL; Kalypsis pin tool (Wako USA) equipped with a 1536-well pin head. 3; Incubation; 15 min. 4; Reagent; 1 uL; Luciferase enzyme. 5; Incubation; 5 min. 6; Detection; Luminescence, ViewLux microplate reader. NOTES (numbers refer to Sequence numbers above) 1. 3 uL of luciferase substrate mixture containing D-luciferin and ATP (final concentrations of 10 uM and 10 uM, respectively) in assay buffer (10 mM Mg-acetate, 0.01% Tween-20, 0.05% bovine serum albumin, 50 mM Tris acetate, pH 7.6) was dispensed into all wells of a 1536-well assay plate (solid-bottom white plate; Greiner Bio One, Monroe, NC). 2. A Wako Pin-tool (Wako Automation, Richmond, VA) was used to transfer 16 nL of compounds (consisting of 7-plates in qHTS format, final concentration range 18.3 nM to 114 uM) or control PTC124 (final concentration range 1.22 nM to 40 uM). 3. 15 min. incubation at room temperature protected from light. 4. 1 uL of luciferase enzyme (final concentration 10 nM, Photinus pyralis luciferase) or buffer was dispensed for a final assay volume of 4 uL. 5. Plates were centrifuged (121xg, 15 seconds) and incubated for 5 minutes. 6. Samples were read for luminescence on a ViewLux CCD imager (PerkinElmer). Data were normalized to no-enzyme (0% activity) and no-inhibitor (DMSO; 100%) controls and the resulting percent inhibition data were fitted to a 4-parameter Hill equation using NCATS in-house software.
On the technique in general: In qHTS, concentration-response curves come from the screen itself.
Take `O=C(O)c1cc[c]([Hg][S]c2ncnc3nc[nH]c23)cc1`: the Potency is 12.2 µM (active).
With `C[C@@]12CCC(OS(=O)(=O)O)C[C@@H]1CCC1C2CC[C@]2(C)C(=O)CCC12` (stereo not given in full), the Potency entry is “inactive”.
In the case of `CC(=O)OCC(=O)[C@H]1CC[C@H]2[C@@H]3CC[C@H]4C[C@H](O)CC[C@]4(C)[C@H]3C(=O)C[C@]12C`, the Potency result was “inactive”.
In the case of `CN(C)[C@@H]1C(=O)C(C(N)=O)=C(O)[C@@]2(O)C(=O)C3=C(O)c4c(O)ccc(Cl)c4[C@@](C)(O)[C@H]3C[C@@H]12`, the Potency entry is “inactive”.
For the compound `COC(=O)[C@]1(C)CC[C@@]2(C)CC[C@@]3(C)C4=CC=C5C(=CC(=O)C(O)=C5C)[C@@]4(C)CC[C@@]3(C)C2C1` (stereo not given in full), the Potency entry is “inactive”.
